The campaign covered roughly 53,000 sequences. About 3,700 (7%) were called active.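 The calls were made as follows: active = gene knockdowns whose robust z-score for IL-1 alpha signal is at least 2 or at most -2, so actives lie on both sides; inactive = the rest.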 Only a selection was taken, and actives are over-represented in it overall.
Test: Components of the Cytosolic LPS Sensing Pathway: Gene Identification via Genome-wide siRNA Screen;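 also: robust z of the log signal after scaling to non-targeting control siRNA wells of the plate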
Details: RAW264.7 macrophages, IL-1a HTRF, actives lie on both sides, screened at 100 nM (by protocol), cells primed 5 h with Pam3CSK4 first
How it was run: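 RAW264.7 mouse macrophages reverse-transfected with single siRNAs (100 nM final) for 48h, primed with Pam3CSK4 for 5 hours, then transfected with LipidA for 24 hour. Supernatant IL-1a read by HTRF; values normalized to negative-control median, log-transformed robust z-scores.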

Sequence	z-score
GGACAGCUUCCGAAACUAUTT against Miox	0.349 (inactive)
GCAAAUAGGGAGGUUCCUGTT against Ypel1	1.47 (inactive)
GGGAGCUACGUUCAGAAGUTT against Gckr	1.63 (inactive)
CCCUUCUCACUAACAUACATT against Dach1	1.18 (inactive)
GGAGUAAAUUGAGAAACCATT against Acsm5	-0.149 (inactive)
GGAAAUCAGAAGAAGAACATT against Hars	2.67 (active)
GGAUCAAGACAAAAAACUUTT against Arhgap17	-0.17 (inactive)
CGAAAUGAAAACUUCCUGGTT against Mab21l1	0.989 (inactive)
GGAGGAACUGGAUUCUUACTT against Eps8l3	-0.348 (inactive)
CCUAUUAUAGGACAAAGUATT against Efhc2	-0.54 (inactive)
GGGAAAACACAAAGAAGAATT against Angpt1	0.307 (inactive)
GGGCAAAAUACAAAAGGAGTT against Mlph	-0.9 (inactive)
CCGAUUUUGUGGCCUCAUGTT against Emg1	-0.578 (inactive)
GGUUCUGAAAGAGUGUUAGTT against Htatsf1	-1.58 (inactive)
CGAAGGUCAAACAGUUUGATT against Stxbp6	-0.558 (inactive)
GGAGGAAAGUAUGAAGAAATT against Cyp2j9	-0.337 (inactive)
GCAACGAGGUACUGUUUUATT against Rab7b	0.626 (inactive)
GGUUGUCAUAAUCUUGUUATT against Irgq	-0.59 (inactive)
GGAUCCUGAAAUCAAAACUTT against Mbl1	-0.316 (inactive)
GCCAGAGUGUCGAAUAUCATT against Dll4	-0.417 (inactive)
GGUGCUGUUGAAUUGUGGGTT against Wdr77	-0.366 (inactive)
GGCUAACACUUAAAUUAGCTT against Atoh8	0.00248 (inactive)

Sequence	z-score
GCUAGUAUUCUAAGAUCUUTT against Mpp6	2.25 (active)
GGAGUGAAGGCCAGCUGAATT against Son	-0.848 (inactive)
CCACAGAGUUCCUAUACAATT against Pfkl	-2.52 (active)
GGAGCUGUGCGGUCUGUUATT against Mul1	-0.626 (inactive)
GGCUAAGACUAUGUUGUAATT against Smcp	-1.48 (inactive)
CCCACUUCCGAUCCAAAGATT against Zfp593	0.936 (inactive)
GGAGUGAAGGGUCAUCCAGTT against Col9a2	5.07 (active)
GGAAAACAAGAGAAGGCGCTT against Pom121	0.361 (inactive)
GGCGGUAACCACUUUCACGTT against Mycn	-0.567 (inactive)
GGAAGCAGUUCAUGUUAAGTT against Dtx4	1.12 (inactive)
GGUUCAGAAUCAAUACGAGTT against Krt2	-0.909 (inactive)
GGUUCGUCAUACCUCCUCATT against C77080	-0.00884 (inactive)
GGAAAGUCUACAUGUAUUATT against Enpp6	-0.886 (inactive)
GGAGAUUCAUCGCUACCUUTT against Ccna1	2.46 (active)
CGUGAUGAGUGAAAAUGAUTT against Cd34	-2.12 (active)
GGAAUCCUUUUCUUUCUAATT against Slc13a1	0.0492 (inactive)
GGAAGUCAGACAGAUUUAATT against Prss33	2.69 (active)
GAAUCUGGUGAAGUAUUAUTT against Phip	0.518 (inactive)
CGCAUAUAUGUGUGUCGCCTT against Tmem125	0.256 (inactive)
GGAAGCCUACCUUUAUAUUTT against Slc2a3	0.458 (inactive)
GCUAUCUAGAGCCAAGAGCTT against Bahcc1	2.27 (active)
GGAUUCAUAGACUUCAUAGTT against Impdh1	0.608 (inactive)

Sequence	z-score
GGAGAAAAUAAGCUGGUAGTT against Slc35f1	3.42 (active)
GGAGGGAAGAAACAAUCUATT against Rnf40	0.497 (inactive)
CGGAAAAUUUGUUCCUGACTT against Rbm12b2	1.44 (inactive)
CCUAUCAGACUGUAAUAAGTT against Kdm2b	-0.404 (inactive)
GCACGAGGAUUCAGAUAUCTT against Gusb	-0.449 (inactive)
GGUCUAGAGCAAUUCCAUATT against Olfr656	1.51 (inactive)
GGUUGACGAAAUGACUAUATT against Adh4	-0.105 (inactive)
CGAACUGAAGGUUUUCAAUTT against Knstrn	0.422 (inactive)
GGCCUAGACAUACAUGAAATT against Bnip3l	2.93 (active)
GGUCCAUGCUCUCAUGAGUTT against Batf2	-1.34 (inactive)
GGUUCUUCGAAGCAAUAGCTT against Sphkap	-0.973 (inactive)
GGAACAAGGAUGUAAAAUUTT against Olfr1090	-0.751 (inactive)
GGGCAACUUUGAUUAAUCATT against Hsd3b7	1.02 (inactive)
GCCACAACUCCAGAUGCCUTT against Olfr937	-2.64 (active)
CCUGCUCUCCUCAUUAUGUTT against Rnls	-0.115 (inactive)
GGCCUAAGCAAGUUGCGCATT against Fbxl8	1.5 (inactive)
AACCAUUCAGGAGAAAGCCTT against Lce1a1	-3.05 (active)
GGGACAAUUCAGGAUGGAGTT against Ift88	0.0559 (inactive)
GGGUGCAAACAAAAUGAUGTT against Pgm1	-1.42 (inactive)
GGCCUCAACUAAGAACCCUTT against Pcdh1	-0.298 (inactive)
GGCUCUCUUCGGGAAUACUTT against Tmem234	1.22 (inactive)
GCAGAAGCCUGUGGGAUCUTT against Tex43	-0.102 (inactive)

Sequence	z-score
GCUAGGAGCUAGGAAUCCGTT against Pdzd3	-0.682 (inactive)
GGACACCUGAAGUUAGUUUTT against Ndufaf1	0.622 (inactive)
CCAGUACAAAGCCACAAUATT against Rab7	5.54 (active)
GGAGAGCAGUGAUAACCAGTT against Cracd	2.06 (active)
GGAUUGGCAAGCAGCUAACTT against Dnase2a	-2.08 (active)
GGAGAAGUAAUGACAAAUUTT against Foxp4	-1.47 (inactive)
GCUACUGCAGUAUACAUUGTT against Olfr869	2.21 (active)
GGUAUUGGAAAGUAGAAACTT against Igflr1	0.515 (inactive)
GGGUAUAGGGAUGGUGAAUTT against Ppil1	0.834 (inactive)
GCAAUCGAGCUGAAACUAGTT against Hat1	0.721 (inactive)
GCUACCAGGAUAGCGAAACTT against P2rx2	0.826 (inactive)
GGAUGUAAGGCCUUUUUUATT against Esr2	0.676 (inactive)
CCAUUCUACACUUUUCCACTT against Krtap1-5	-0.909 (inactive)
CCACGAGAAGUGGAUAUUATT against Plcxd3	-1.1 (inactive)
GGGUUUCUAUGAAGAGAUCTT against Fhod1	-0.624 (inactive)
GGACUCGUUCCACUAUCAUTT against Naa20	0.33 (inactive)
GCUAUAUAAUGCUUAUGUGTT against Tpr	-0.501 (inactive)
GGACCUAUGCAGCACUAAATT against Ppp1r11	1.73 (inactive)
CCAGGACAAUAACUCUGAGTT against Aatk	-1.28 (inactive)
GGGCAUAGACAGUACCAGUTT against Clec2m	-2.04 (active)
GCUUGAUUUUUGACAGAGATT against Mdh1b	1.48 (inactive)
GGAACUUGUUUCAUAUCGUTT against Scfd1	0.839 (inactive)

Sequence	z-score
GCAAGUGAUGAAUGCUUACTT against Ncln	-2.62 (active)
GCAGCUUGAGUUCUCGAAUTT against BC049715	0.971 (inactive)
GGAUCUAGGAGCUGAUUAUTT against Mecr	-1.18 (inactive)
GGAGUUGAAUGGCUCUGGATT against Usp26	-2.11 (active)
CCAAAACAUUAACCUGAAGTT against Pla2g6	-2.34 (active)
GGAAGAGUGACUUGUGCAATT against Slc28a2	0.0125 (inactive)
GGGAACAAGUUGAGCUACUTT against Ebp	-0.0574 (inactive)
GGCAGGAAAUUCAUUUUAATT against Zfy2	-1.43 (inactive)
GGUUUUUUGUAGCAAACAGTT against Phc2	-2.7 (active)
GGAAUUUAAGGUGUUCACATT against Lcn3	-0.197 (inactive)
GGAGAGAAGAUCAUUUCAATT against Ncam2	2.38 (active)
GCAAAGAAGCUCUUUAGAGTT against Hoxc5	0.455 (inactive)
GGUGAAGCGAAUUCUCUACTT against Upb1	-0.362 (inactive)
GGCUUUUGAAAAGUUCACATT against Rnf32	-2.05 (active)
GGUAAGGUUACAGCACUGATT against Chac2	-0.489 (inactive)
GCGACGGAAGUCUUUAUUATT against Nostrin	-0.163 (inactive)
CGACAAGGGUUUUUAUUCUTT against Smcr8	-0.414 (inactive)
CCUACCAUACCAUGAGCAGTT against Pou4f3	1.52 (inactive)
GGUCCUCCCAUAAUCUAGUTT against Lrrc75a	1.18 (inactive)
GACUUCAGACAAAUAGUGCTT against Lce1i	-1.24 (inactive)
